Experimental data: ChEMBL document CHEMBL4513216, “Probing the Open Global Health Chemical Diversity Library for Multistage-Active Starting Points for Next-Generation Antimalarials” (ACS Infect Dis, 2020)
Out of some 69,000 compounds screened, about 8,600 (12%) showed an effect of 50% or more. Only a selection was taken, and strong results are over-represented in it overall.

What follows are compounds tested on Plasmodium berghei (assay: Screen against P. berghei liver stage (PbLuc), transformed with Luciferase, at 10uM). Details: tested at 10 uM.
Format: functional, HepG2

In order of rising INHIBITION:
1. Cc1occc1C(=O)N1CCC(C(O)c2ccc(F)cc2)CC1 (stereo not given)  -85.6%
2. Cn1cccc1C(=O)COc1ccc(S(N)(=O)=O)cc1  -55.3%
3. c1cncc(-c2ncnc3c2CCN(Cc2cccs2)CC3)c1  -49.8%
4. Cc1occc1C(=O)N1CCC(C(O)c2ccc(Cl)cc2)CC1 (stereo not given)  -49.3%
5. CCCC(=O)N1CCC(Cc2ccccc2-c2ccccc2)(C(N)=O)C1 (stereo not given)  -31%
6. CS(=O)(=O)N1CCC(Cc2cnc(Br)cn2)C1 (stereo not given)  -29.9%
7. O=C(c1c[nH]c(=O)c(Cl)c1)N1CCc2ccccc2C1  -29.6%
8. CC(C)Oc1ncc(C(=O)N2CCC(NC(=O)C3CC3)CC2)cc1Cl  -13.2%
9. COc1cc(CSc2nnc(C)n2CC(N)=O)ccc1SC  -9.93%
10. CN(C)S(=O)(=O)N1CCC(C(O)c2ccc(Cl)cc2)CC1 (stereo not given)  -9.8%
11. CCOCC(=O)N1CCC(C(O)c2ccc(F)cc2)CC1 (stereo not given)  -6.99%
12. Cc1cc(N2CCC(C(=O)NC3CC3)CC2)nc(-c2ccncc2)n1  -0.219%
13. CN(C)C(=O)c1c[nH]nc1-c1ccc(CNC(=O)c2cnccn2)cc1  0.5%
14. CCn1c(CC2CCN(S(=O)(=O)N3CCCCC3)CC2)nn(C)c1=O  0.546%
15. CN1CCOCC12CCN(Cc1nccs1)CC2  0.804%
16. CCN1CCOCC12CCN(c1ccc(C#N)cc1)CC2  2.4%
17. O=C(CCc1ccccc1)N1CCC(N2CCNC2=O)CC1  2.61%
18. Cc1nc(C)n(C2CCCN(C(=O)c3ccc(OC(C)C)nc3)C2)n1 (stereo not given)  5.907%
19. CCN1CCn2c(C)cnc2C12CCN(C(=O)NC)CC2  6.27%
20. Cc1ccc(C(=O)NC2CCN(CC(=O)N(C)c3ccccc3)CC2)o1  7.27%
21. COc1ccc(CNC(=O)Nc2cccnc2OC)cc1O  9.54%
22. O=C(CCc1cccs1)N1CCCC(N2CCNC2=O)C1 (stereo not given)  11.6%
23. c1cnc(N2CCCC(Cc3nccs3)C2)nc1 (stereo not given)  11.685%
24. O=C(c1ccc(O)nc1)N1CCc2ccc(O)cc2C1  11.7%
25. COc1cc(C)nc(N2CCN(C(=O)c3ccoc3C)CC2)n1  11.9%
26. O=C(O)c1ccccc1-n1cnc(CN2CCc3ccccc3C2)c1  12.8%
27. CCS(=O)(=O)N1CCO[C@H]2[C@H](Oc3ncccc3F)CC[C@@H]21  17.4%
28. O=C(C1CCOCC1)N1CCC2(CCN(Cc3nccs3)CC2)CC1  18.3%
29. Cc1ncc(-c2ccncc2)c(C2CCCN(C(=O)c3ccno3)C2)n1 (stereo not given)  18.505%
30. O=C1CC(c2cccnc2)c2c(c(C(=O)O)cn2-c2ccccc2F)N1 (stereo not given)  19.4%
31. Cc1ccccc1CNC(=O)Cn1ncc2c1c(C)nn2C  21.7%
32. Cc1c(CCC(=O)N2CCCC2c2ccnc(N(C)C)c2)cnn1C (stereo not given)  23%
33. CC(C)Oc1ncc(C(=O)N2CCCC(C(=O)O)C2)cc1Cl (stereo not given)  23.3%
34. CNC(=O)C1(CCCc2cnccn2)CCN1CCc1ccccc1 (stereo not given)  23.8%
35. O=C(NC1CC1)c1cc(C2CC2)nc2onc(C3CCNCC3)c12  24.2%
36. Cc1ccc(N2CC[C@H]3OCC[C@@]3(C(=O)N(C)C)C2)nn1  24.3%
37. O=C(CCc1cccs1)N1CCC(N2CCNC2=O)CC1  27.8%
38. O=C(CCc1ccc(Cl)s1)N1CCCC(N2CCNC2=O)C1 (stereo not given)  30%
39. CN(C)CCN(Cc1cccc(F)c1)C(=O)c1ccn(C)c(=O)c1  31.1%
40. CCN1CCOCC12CCN(c1cnccn1)CC2  32.1%
41. c1csc(CN2CCC3(CCCN3CC3CC3)CC2)n1  33%
42. Cc1noc(C)c1CN1CCOCC12CCN(c1cnccn1)CC2  34.9%
43. CS(=O)(=O)NC1CCN(C(=O)c2coc(CN3CCOCC3)c2)CC1  34.9%
44. CN(C)Cc1ccnc(C2CN(Cc3nccs3)CCO2)n1 (stereo not given)  35.2%
45. Cc1cc(C)c(NC(=O)Nc2cnn(CC(O)CN(C)C)c2)c(C)c1 (stereo not given)  35.4%
46. CNS(=O)(=O)c1ccc(CNC(=O)c2cccc(C)n2)cc1  37.4%
47. COCCN(C)C(=O)c1cc2c(s1)CCN2C(=O)C1CC1  37.5%
48. Cn1nc(C2CCCN2)c2c(C(=O)NC3CC3)cc(C3CC3)nc21 (stereo not given)  40%
49. COCCN1CCOCC12CCN(c1cnccn1)CC2  42.1%
50. CC(C)CC(=O)N1C[C@@H]2CCN(c3ncccn3)C[C@@H]2C1  44.1%
51. O=C(NCC1CC1)[C@@H]1CCO[C@@H]2CCN(c3ncccn3)C[C@@H]21  44.2%
52. Cn1nc(C2CCNC2)c2c(C(=O)NC3CC3)cc(C3CC3)nc21 (stereo not given)  45.8%
53. O=C(C1CCOC1)N1CCC2(CCN(Cc3nccs3)C2)CC1 (stereo not given)  46.2%
54. Cn1nc(C2CCNC2)c2c(C(=O)NCC(F)(F)F)cc(C3CC3)nc21 (stereo not given)  47.4%
55. Cc1noc(C)c1CN1CCOCC12CCN(c1ncccn1)CC2  47.5%
56. O=C1C[C@H]2[C@@H](CCN2C(=O)c2ccc[nH]2)N1CCN1CCCC1  47.9%
57. COCCN1CCOCC12CCN(c1ccc(C#N)cc1)CC2  49.7%
58. CCN(C)S(=O)(=O)N1CCC(C(O)c2ccc(Cl)cc2)CC1 (stereo not given)  50.1%
59. c1csc(CN2CCC3(CC2)COCCN3CC2CC2)n1  50.7%
60. CCN(C)S(=O)(=O)N1CCC(C(O)c2ccc(F)cc2)CC1 (stereo not given)  51.1%
61. O=C(C1CCOC1)N1CCC2(CCN(Cc3nccs3)CC2)CC1 (stereo not given)  52%
62. Cn1nc(C2CCCNC2)c2c(C(=O)NC3CC3)cc(C3CC3)nc21 (stereo not given)  52.4%
63. COCCN1CCOCC12CCN(c1nccs1)CC2  53.9%
64. CCN1CCOCC12CCN(c1nccs1)CC2  54.8%
65. Cn1nc(C2CCNCC2)c2c(C(=O)NC3CC3)cc(C3CC3)nc21  59.8%
66. O=C(CCc1ccc(Cl)s1)N1CCC(N2CCNC2=O)CC1  60.9%
67. Cc1noc(C)c1CN1CCOCC12CCN(c1nccs1)CC2  67.5%
68. O=C(CCCc1cccs1)N1CCC(N2CCNC2=O)CC1  70.8%
69. O=C(c1cnc(OCC(F)(F)F)c(Cl)c1)N1CCc2ccc(O)cc2C1  70.9%
70. CC(C)Oc1ncc(C(=O)N2CCc3ccc(O)cc3C2)cc1Cl  77.1%
